Bioassay records from PubChem BioAssay.
Sfp inh: inhibitors of Bacillus subtilis Sfp phosphopantetheinyl transferase. Potency, µM, for inactives: largest response in the series, negative = inhibition, actives largely listed as inhibitors. Q9F4F7. actives 3.5% (n = 310,000). Biochemical Sfp PPTase activity, qHTS;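 also: the enzyme is Sfp with the accession as filed and its product quenches rhodamine fluorescence; 0% = enzyme reaction without inhibitor and -100% = no enzyme wells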
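Sfp 15 nM + cpd, 15 min RT; start w/ rhodamine-CoA 5 uM, BHQ-2-YbbR 12.5 uM (final); 50 mM Hepes pH 7.6, 10 mM MgCl2, 0.01% NP-40, 0.01% BSA; read 525/598 nm at 0 and 30 min.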
HP1b chromo inh: inhibitors of HP1-beta chromodomain binding to methylated histone tails; P83916; AlphaScreen HP1-beta / biotin-H3K9me3 peptide binding; Potency, µM (series often up to 114 µM), for inactives: at the highest dose activity change, negative = inhibition, usual class: inhibitors; actives 0.56% (n = 390,000); AID 540317; also: nearly all actives have a fitted effect of over 70% in size
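AlphaScreen: HP1-beta (50 nM) preformed 30 min with biotin-H3(1-18)K9me3 peptide (50 nM) in PBS pH 7.4, 0.01% Tween-20. Compound added for 30 min at RT, then streptavidin donor/nickel chelate acceptor beads (10 ug/mL) for 30 min.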
G9a inh: blocks human histone lysine methyltransferase G9a; Q96KQ7; G9a H3K9 monomethylation, AlphaScreen, 2 h; Potency, µM (top dose mostly 102 µM), inactives show top-dose activity, negative = inhibition, actives largely listed as inhibitors; actives 8.8% (n = 350,000); also: % is scaled to controls: 0 for no effect and ±100 for the full control effect; nearly all actives have a fitted effect of over 75% in size
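Enzyme 20 nM + cpd, 15 min RT; add b-H3K9 pep 500 nM / SAM 20 uM; 2 h RT; anti-H3K9me1 Ab 0.5 ug/mL + SA donor / anti-rabbit acceptor beads 20 ug/mL each, 10 min; AlphaScreen read.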
JMJD2A Tudor: JMJD2A Tudor domain (human) inhibition; actives 4.4% (n = 390,000); O75164; AlphaScreen JMJD2A-Tudor / H3K4me3 peptide binding; AID 504339; Potency, µM (titrated, usually from 114 µM), without a hit: at the top dose activity change, negative = inhibition, usual class: inhibitors; also: % is scaled to controls: 0 for no effect and ±100 for the full control effect; nearly all actives have a fitted effect of over 50% in size
TDP1 block: inhibitors of human tyrosyl-DNA phosphodiesterase TDP1. Q9NUW8. recombinant TDP1, AlphaScreen DNA substrate cleavage. Potency, µM (top dose mostly 130 µM), for inactives: at the highest dose activity change, negative = inhibition, hits mostly inhibitors. actives 0.28% (n = 350,000). AID 485290; also: % is scaled to controls: 0 for no effect and ±100 for the full control effect; nearly all actives have a fitted effect of over 40% in size
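AlphaScreen read-out: signal falls as enzyme removes the 3' tyrosine-FITC from a 5'-biotinylated DNA oligo (15 nM, 5 min, RT). Enzyme was E. coli-made recombinant Tdp1 at 1 nM, exposed to compound for 15 min beforehand; beads 10 ug/ml, 10 min.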
BAZ2B inh: blocks human BAZ2B; Q9UIF8; AlphaScreen BAZ2B-H3K14Ac peptide displacement; Potency, µM (highest dose often 114 µM), for the others: at the top dose activity change, negative = inhibition, most hits filed as inhibitors; actives 4.4% (n = 360,000); also: % is scaled to controls: 0 for no effect and ±100 for the full control effect; nearly all actives have a fitted effect of over 60% in size
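AlphaScreen displacement: compounds (up to 110uM) incubated 30 min at room temperature with a preformed 50 nM BAZ2B/50 nM biotinylated H3K14Ac peptide complex in PBS pH 7.4 with Tween-20. Donor and acceptor beads at 10 ug/mL final added, 20 min light-protected before reading.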
* marks the source's active call; other numbers are inactive results; ? = inconclusive; nt = not tested or not shown; [ ] = dose if it differs, or a comment. Most compounds without a hit are left out; they make up all but 12% or so of the library. Calls follow the shape of the dose curve; as a rule, active = well fitted curve in the direction sought with a large enough effect; inconclusive = small, poorly fitted or top-dose-only effect, or another doubt; inactive = no such curve, though single readings can be large; an effect the other way counts as inactive or inconclusive. Potency is read from the fitted curve at half-maximal effect.

SMILES	Sfp inh	HP1b chromo inh	G9a inh	JMJD2A Tudor	TDP1 block	BAZ2B inh
CC(=O)N1C(=O)CC(C)N(C(C)=O)c2ccc([N+](=O)[O-])cc21 (stereo not drawn)	-4%	44%	20µM*	?	0%	-2%
COCCCN=C1NN=C(c2cc(C)n(Cc3ccccc3Cl)c2C)CS1	?	?	28µM*	?	7%	40µM*
CS(=O)(=O)N1CCc2cc(C(=O)Nc3ccc(S(N)(=O)=O)cc3)ccc21	nt	22%	9%[59 µM]	-13%	0%	0%
O=C(O)c1ccc(-c2ccccc2)[nH]c1=O	3%	5%	56µM*	-17%[11.4 µM]	-4%	-33%
Cc1ccc(C)c(N2CCN(C(=O)c3ccc4c(c3)c(C)c(C)n4C)CC2)c1	-16%	?	32µM*	45µM*	11%	35µM*
C=CCOC(=O)C1=C(C)NC(C)=C(C(=O)OCC=C)C1c1ccco1	1%	27%	?	-10%	4%	?
CN(C(=O)CN(c1ccccc1)S(=O)(=O)c1ccc(F)cc1)C1CCS(=O)(=O)C1 (stereo not drawn)	16%	23%	26%	-7%	-1%	-1%
CC(=O)N1c2ccc(S(=O)(=O)Nc3ccc(C)c(C)c3)cc2CC1C (stereo not drawn)	nt	nt	nt	-28%	2%	nt
Cc1c(NC(=O)c2ccc(S(=O)(=O)Nc3ccccc3F)cc2)c(=O)n(-c2ccccc2)n1C	nt	17%	nt	8%	0%	nt
O=S(=O)(c1ccccc1)N1CCN(S(=O)(=O)c2ccccc2)CC1	nt	12%	nt	-4%	1%	nt
O=C(NCCc1ccccc1)c1ccc(NC(=O)C2CCCCC2)cc1	nt	37%	nt	-14%	nt	nt
CSc1nc(-c2ccc(N(C)C)cc2)c(C#N)c(=O)n1C	9%	78%	11%	16%	nt	31%
CCN(CC)C(=O)CSc1nnc2cc(C)c3ccccc3n12	4%	39%	?	2%	0%	-7%
Cc1ccccc1OCCC(=O)N1CCN(S(=O)(=O)c2ccc(F)cc2)CC1	3%	24%	50%	-1%	4%	-12%
COC1CCCN(C(=O)c2ccc(OC3CCN(S(=O)(=O)N(C)C)CC3)cc2)C1 (stereo not drawn)	6%	8%	-93%	-10%	2%	-8%
CN(C)CC1CCn2c(c(C3=C(c4cn(C)c5ccccc45)C(=O)NC3=O)c3ccccc32)C1 (stereo not drawn)	-22%	nt	nt	nt	13%	nt
CCC(C)N(CCNC(=O)CC1Oc2ccccc2NC1=O)C1CCCCC1 (stereo not drawn)	4%	58%	50µM*	-7%	-1%	8%
O=[N+]([O-])c1ccc(NNS(=O)(=O)c2cc(Cl)ccc2Cl)nc1	35µM*	-8%	-7%[0.501 µM]	-33%	5%	-19%
O=C(NC1CCCCC1)C(c1cccs1)N(CCCN1CCOCC1)C(=O)c1ccc(-c2ccccc2)[nH]1 (stereo not drawn)	?	?	nt	?	5%	50µM*
CCN(CC)c1ccc(NC(=O)C2CCCN(S(=O)(=O)c3cccnc3)C2)c(C)c1 (stereo not drawn)	0%	-7%	20µM*	?	-3%	-32%
CCN(CC)c1ccc(NC(=O)CN2CCN(c3ccccc3OC)CC2)cc1	nt	-18%	?	45µM*	14%	35µM*
CCOc1ccc(N/C=C/C(=O)c2ccccc2)c([N+](=O)[O-])c1	-2%	?	8.9µM*	?	4%	?
O=C(NCC1CCCO1)c1cc([N+](=O)[O-])ccc1Cl (stereo not drawn)	17%	15%	50µM*	1%	3%	2%
CCCCCCCCCCCCCCOc1ccc(C(=O)O)o1	2%	nt	nt	nt	40µM*	nt
Cc1[nH]c(=S)c(C#N)c(C)c1C(=O)Nc1ccccc1	45µM*	?	1.3µM*	8.9µM*	8%	-4%
O=C(Nc1ccc(Cl)c(S(=O)(=O)N2CCCCC2)c1)c1ccncc1	nt	12%	56µM*	-12%	-6%	1%
